Reference: PubChem BioAssay (Tox21)
Several values for one entry are separate records, joined by “and”; a condition that tells them apart may be missing. Equal values may be shown once. Unmarked numbers belong to inactive results. Results filed as inconclusive are left out. Entries that show only a call come without a potency. Activity calls are given as the source filed them. The call rests on the fitted dose curve; in most records, active means well fitted curve in the direction sought with a large enough effect in the repeat runs; inconclusive means weak or mixed curves; inactive means no such curve, though single readings can be large; an effect the other way counts as inactive or inconclusive.

What was measured:
[1] = A CellTox Green Cytotoxicity Assay to monitor cytotoxicity in HEK293 cells - 40 hour (AID 1224871); further: nearly all actives have a fitted effect of over 45% in size
Outline: (§1)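 Each value comes from one timepoint of a single continuous run in which HEK293 cells with CellTox Green were exposed to compound for up to 40 h at 37 C, dye fluorescence rising with cell death.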

[2] = qHTS RealTime-Glo MT Cell Viability Assay in HEK293 cells - 40 hour (AID 1224874); conditions: RealTime-Glo luminescence; max response: hits give low values; further: nearly all actives have a fitted effect of over 50% in size; further: potency means the concentration at half of the fitted maximal effect
Outline: (§2)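 qHTS format; HEK293 cells with NanoLuc/prosubstrate reagent, 37 C/5% CO2 for 5 h pre-dosing; compounds 23 nL in DMSO; luminescence at each time point reflects viable cells.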

[3] = A CellTox Green Cytotoxicity Assay to monitor cytotoxicity in HEK293 cells - 24 hour (AID 1224875); further: nearly all actives have a fitted effect of over 45% in size; further: potency means the concentration at half of the fitted maximal effect
Outline: as §1

[4] = A CellTox Green Cytotoxicity Assay to monitor cytotoxicity in HepG2 cells - 16 hour (AID 1224876); further: nearly all actives have a fitted effect of over 45% in size; further: potency means the concentration at half of the fitted maximal effect
Outline: (§3)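 Continuous culture of HepG2 cells with a membrane-impermeant DNA dye; rising fluorescence marks dead cells. Compound exposure lasted up to 40 h at 37 C, with reads every 8 h from 0 h.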

[5] = qHTS RealTime-Glo MT Cell Viability Assay in HepG2 cells - 32 hour (AID 1224877); further: nearly all actives have a fitted effect of over 55% in size
Outline: (§4)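 HepG2 suspension premixed with RealTime-Glo reagents is plated at 600 cells per well and left 5 h at 37 C/5% CO2. Compounds in DMSO then go in, and bioluminescence reflecting viable cell number is recorded over 40 h.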

[6] = A CellTox Green Cytotoxicity Assay to monitor cytotoxicity in HepG2 cells - 24 hour (AID 1224878); further: nearly all actives have a fitted effect of over 45% in size; further: potency means the concentration at half of the fitted maximal effect
Outline: as §3

[7] = A CellTox Green Cytotoxicity Assay to monitor cytotoxicity in HepG2 cells - 40 hour (AID 1224879); further: nearly all actives have a fitted effect of over 40% in size; further: potency means the concentration at half of the fitted maximal effect
Outline: as §3

[8] = qHTS RealTime-Glo MT Cell Viability Assay in HEK293 cells - 0 hour (AID 1224880)
Outline: as §2

[9] = A CellTox Green Cytotoxicity Assay to monitor cytotoxicity in HEK293 cells - 32 hour (AID 1224881); further: nearly all actives have a fitted effect of over 40% in size
Outline: as §1

[10] = A CellTox Green Cytotoxicity Assay to monitor cytotoxicity in HepG2 cells - 0 hour (AID 1224882); further: nearly all actives have a fitted effect of over 35% in size
Outline: as §3

[11] = A CellTox Green Cytotoxicity Assay to monitor cytotoxicity in HepG2 cells - 32 hour (AID 1224883); further: nearly all actives have a fitted effect of over 50% in size; further: potency means the concentration at half of the fitted maximal effect
Outline: as §3

[12] = qHTS RealTime-Glo MT Cell Viability Assay in HEK293 cells - 24 hour (AID 1224886); further: nearly all actives have a fitted effect of over 50% in size; further: potency means the concentration at half of the fitted maximal effect
Outline: (§5)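 Reads taken at 0, 8, 16, 24, 32 and 40 h from the same wells. HEK293 cells (600/well) carried RealTime-Glo reagents from seeding, with compound added after a 5 h settle at 37 C.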

[13] = A CellTox Green Cytotoxicity Assay to monitor cytotoxicity in HEK293 cells - 16 hour (AID 1224888); further: nearly all actives have a fitted effect of over 35% in size; further: potency means the concentration at half of the fitted maximal effect
Outline: as §1

[14] = qHTS RealTime-Glo MT Cell Viability Assay in HepG2 cells - 0 hour (AID 1224889); further: nearly all actives have a fitted effect of over 50% in size
Outline: as §4

[15] = qHTS RealTime-Glo MT Cell Viability Assay in HEK293 cells - 16 hour (AID 1224872); further: nearly all actives have a fitted effect of over 50% in size; further: potency means the concentration at half of the fitted maximal effect
Outline: as §5

[16] = qHTS RealTime-Glo MT Cell Viability Assay in HepG2 cells - 8 hour (AID 1224873); further: nearly all actives have a fitted effect of over 55% in size
Outline: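 Real-time viability: cells seeded at 600 per well together with NanoLuc and cell-permeant prosubstrate, compounds added after 5 h incubation. Luminescence tracked at 0, 8, 16, 24, 32 and 40 h of exposure.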

[17] = A CellTox Green Cytotoxicity Assay to monitor cytotoxicity in HEK293 cells - 8 hour (AID 1224884); further: nearly all actives have a fitted effect of over 35% in size; further: potency means the concentration at half of the fitted maximal effect
Outline: as §1

[18] = qHTS RealTime-Glo MT Cell Viability Assay in HepG2 cells - 16 hour (AID 1224885); further: nearly all actives have a fitted effect of over 50% in size
Outline: as §4

[19] = qHTS RealTime-Glo MT Cell Viability Assay in HEK293 cells - 8 hour (AID 1224887); further: nearly all actives have a fitted effect of over 50% in size; further: potency means the concentration at half of the fitted maximal effect
Outline: as §2

[20] = A CellTox Green Cytotoxicity Assay to monitor cytotoxicity in HepG2 cells - 8 hour (AID 1224890); further: nearly all actives have a fitted effect of over 45% in size
Outline: as §3

CC1(C)C(C=C(Cl)Cl)C1C(=O)OC(C#N)c1ccc(F)c(Oc2ccccc2)c1 (stereo not given)
Potency [1]: inactive | max response [2]: -18.6% | Potency [3]: inactive | Potency [4]: inactive | Potency [5]: inactive | Potency [6]: inactive | Potency [7]: inactive | Potency [8]: inactive | Potency [9]: inactive | Potency [10]: inactive | Potency [11]: inactive | Potency [12]: inactive | Potency [13]: inactive | Potency [14]: inactive

Oc1ccc2[nH]cc(CCCCN3CC=C(c4ccccc4)CC3)c2c1
Potency [15]: 9.52 µM (active) | Potency [16]: inactive | Potency [3]: inactive | Potency [4]: inactive | Potency [6]: 19 µM (active) | Potency [7]: 23.9 µM (active) | Potency [8]: inactive | Potency [10]: inactive | Potency [11]: 23.9 µM (active) | Potency [17]: inactive | Potency [18]: inactive | Potency [12]: 19 µM (active) | Potency [19]: 8.49 µM (active) | Potency [13]: inactive | Potency [14]: inactive

COC(=O)N(OC)c1ccccc1COc1ccn(-c2ccc(Cl)cc2)n1
Potency [2]: 13.8 µM (active) | Potency [3]: inactive | Potency [4]: inactive | Potency [5]: inactive | Potency [6]: inactive | Potency [7]: inactive | Potency [8]: inactive | Potency [9]: inactive | Potency [10]: inactive | Potency [11]: inactive | Potency [17]: inactive | Potency [18]: inactive | Potency [13]: inactive | Potency [14]: inactive | Potency [20]: inactive

Nc1ccccc1-c1ccccc1
Potency [15]: inactive | Potency [16]: inactive | max response [2]: -12.7% | Potency [4]: inactive | Potency [5]: inactive | Potency [6]: inactive | Potency [7]: inactive | Potency [8]: inactive | Potency [10]: inactive | Potency [11]: inactive | Potency [17]: inactive | Potency [18]: inactive | Potency [12]: inactive | Potency [19]: inactive | Potency [13]: inactive | Potency [14]: inactive | Potency [20]: inactive

Cc1ccc2cc3c(ccc4ccccc43)c3c2c1CC3
Potency [15]: inactive | Potency [16]: inactive | max response [2]: 6.91% | Potency [4]: inactive | Potency [5]: inactive | Potency [6]: inactive | Potency [7]: 6.93 µM (active) | Potency [8]: inactive | Potency [9]: inactive | Potency [10]: inactive | Potency [11]: 6.93 µM (active) | Potency [17]: inactive | Potency [18]: inactive | Potency [12]: inactive | Potency [19]: inactive | Potency [14]: inactive | Potency [20]: inactive

C[C@@H]1CC2=CC(=O)CC[C@@H]2[C@H]2CC[C@@]3(C)[C@@H](CC[C@]3(C)O)[C@@H]21
Potency [1]: inactive | Potency [3]: inactive | Potency [4]: inactive | Potency [6]: inactive | Potency [7]: inactive | Potency [8]: inactive | Potency [9]: inactive | Potency [10]: inactive | Potency [11]: inactive | Potency [17]: inactive | Potency [18]: inactive | Potency [19]: inactive | Potency [13]: inactive | Potency [14]: inactive | Potency [20]: inactive

CCc1cccc(C)c1N(C(=O)CCl)[C@@H](C)COC
Potency [15]: inactive | Potency [4]: 49 µM (active) | Potency [6]: 49 µM (active) | Potency [7]: 49 µM (active) | Potency [8]: inactive | Potency [10]: inactive | Potency [11]: 43.6 µM (active) | Potency [12]: inactive | Potency [19]: inactive | Potency [14]: inactive

CC(C)[C@@H](Nc1ccc(C(F)(F)F)cc1Cl)C(=O)OC(C#N)c1cccc(Oc2ccccc2)c1 (stereo not given in full)
Potency [1]: inactive | max response [2]: -6.7% | Potency [3]: inactive | Potency [4]: inactive | Potency [5]: inactive | Potency [6]: inactive | Potency [7]: inactive | Potency [8]: inactive | Potency [9]: inactive | Potency [10]: inactive | Potency [11]: inactive | Potency [17]: inactive | Potency [18]: inactive | Potency [12]: inactive | Potency [13]: inactive | Potency [14]: inactive | Potency [20]: inactive

C[C@]12Cc3cn[nH]c3C[C@@H]1CC[C@@H]1[C@@H]2CC[C@@]2(C)[C@H]1CC[C@]2(C)O
Potency [1]: inactive | Potency [16]: inactive | Potency [3]: inactive | Potency [4]: inactive | Potency [5]: inactive | Potency [8]: inactive | Potency [9]: inactive | Potency [10]: inactive | Potency [17]: inactive | Potency [18]: inactive | Potency [19]: inactive | Potency [13]: inactive | Potency [14]: inactive | Potency [20]: inactive

CC(=O)C(Cl)C(=O)N(C)C (stereo not given)
Potency [15]: inactive | Potency [16]: inactive | max response [2]: 3.79% | Potency [3]: inactive | Potency [4]: inactive | Potency [5]: inactive | Potency [6]: inactive | Potency [7]: inactive | Potency [10]: inactive | Potency [11]: inactive | Potency [17]: inactive | Potency [18]: inactive | Potency [12]: inactive | Potency [19]: inactive | Potency [13]: inactive | Potency [14]: inactive

CCC1COC(Cn2cncn2)(c2ccc(Cl)cc2Cl)O1 (stereo not given)
Potency [1]: inactive | Potency [16]: inactive | Potency [3]: inactive | Potency [4]: inactive | Potency [6]: inactive | Potency [8]: inactive | Potency [9]: inactive | Potency [10]: inactive | Potency [11]: inactive | Potency [17]: inactive | Potency [18]: inactive | Potency [19]: inactive | Potency [13]: inactive | Potency [14]: inactive | Potency [20]: inactive

O=S(=O)(NS(=O)(=O)C(F)(F)F)C(F)(F)F
Potency [16]: inactive | Potency [2]: 1.94 µM (active) | Potency [3]: inactive | Potency [6]: 48.9 µM (active) | Potency [7]: 48.9 µM (active) | Potency [8]: inactive | Potency [9]: inactive | Potency [10]: inactive | Potency [11]: 48.9 µM (active) | Potency [17]: inactive | Potency [18]: inactive | Potency [12]: 1.23 µM (active) | Potency [19]: inactive | Potency [13]: inactive | Potency [14]: inactive | Potency [20]: inactive

CC(C)N(C(=O)CCl)c1ccccc1
Potency [1]: inactive | Potency [2]: 49 µM (active) and 38.9 µM (active) | Potency [3]: inactive | Potency [4]: inactive | Potency [6]: inactive | Potency [8]: inactive | Potency [9]: inactive | Potency [10]: inactive | Potency [11]: 49 µM (active) | Potency [17]: inactive | Potency [12]: 49 µM (active) | Potency [19]: inactive | Potency [13]: inactive | Potency [14]: inactive | Potency [20]: inactive

BrCC(Br)(Br)Br
Potency [15]: 25.5 µM (active) | Potency [16]: inactive | Potency [2]: 45.3 µM (active) | Potency [3]: inactive | Potency [4]: inactive | Potency [5]: inactive | Potency [6]: inactive | Potency [7]: inactive | Potency [9]: inactive | Potency [10]: inactive | Potency [11]: inactive | Potency [17]: inactive | Potency [18]: inactive | Potency [12]: 45.3 µM (active) | Potency [19]: 16.1 µM (active) | Potency [13]: inactive | Potency [14]: inactive | Potency [20]: inactive

Oc1ccc([C@H]2CNCc3c2ccc(O)c3O)cc1O
Potency [3]: 26.8 µM (active) | Potency [4]: 23.9 µM (active) | Potency [5]: inactive | Potency [6]: 26.8 µM (active) | Potency [7]: 26.8 µM (active) | Potency [8]: inactive | Potency [11]: 26.8 µM (active) | Potency [17]: 26.8 µM (active) | Potency [12]: inactive | Potency [13]: 26.8 µM (active) | Potency [14]: inactive
